For two compounds, AC50 results are on record in PubChem BioAssay AID2284110 (EPA ToxCast).

Usually AC50 stands for the concentration at which the activity in the assay is half-maximal.

SMILES strings stand for the structures. Inconclusive results are not listed. Calls of active or inactive are those of the source. How the source made its calls: active means hit-call score of the fitted dose curve at least 0.9, where 1 is the maximum; inconclusive means response in the unintended direction; inactive means score below 0.9.

Sequence of human Adrenoceptor Receptor alpha1A Antagonism, conducted at France lab site, ADRA1A (gene 148) (P35348 whole entry, looked up): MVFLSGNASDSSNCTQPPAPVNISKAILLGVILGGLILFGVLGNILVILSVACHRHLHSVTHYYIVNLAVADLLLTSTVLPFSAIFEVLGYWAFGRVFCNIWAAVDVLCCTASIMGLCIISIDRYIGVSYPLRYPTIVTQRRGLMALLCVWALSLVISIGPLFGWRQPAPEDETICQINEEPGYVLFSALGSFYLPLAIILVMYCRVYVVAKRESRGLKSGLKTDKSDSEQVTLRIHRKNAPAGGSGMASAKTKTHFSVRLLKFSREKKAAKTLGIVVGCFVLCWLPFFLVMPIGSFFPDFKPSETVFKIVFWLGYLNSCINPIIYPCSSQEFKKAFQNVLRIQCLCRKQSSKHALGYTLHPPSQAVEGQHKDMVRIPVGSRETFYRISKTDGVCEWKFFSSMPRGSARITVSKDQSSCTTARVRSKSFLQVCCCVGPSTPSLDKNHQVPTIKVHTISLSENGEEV

The target in the experiment is human Adrenoceptor Receptor alpha1A Antagonism, conducted at France lab site, ADRA1A (gene 148) (UniProt P35348). Nature of the experiment: ERF_FR_GPCR_hADRA1A: Eurofins (ERF) G Protein-Coupled Receptor (GPCR) Radioligand Binding LeadHunter Assay for human Adrenoceptor Receptor alpha1A Antagonism, conducted at France lab site. The method, then:
ERF_FR_GPCR_hADRA1A is a biochemical, single-readout assay that uses extracted gene-proteins in a cell-free assay. Measurements were taken 1 hour after chemical dosing in a 96-well plate. See alpha1A Human Adrenoceptor GPCR Binding (Antagonist Radioligand) Assay, Cerep.ERF_FR_GPCR_hADRA1A is an assay component calculated from the ERF_FR_GPCR_hADRA1A assay. It is designed to measure radioligand binding using a type of binding reporter as detected by scintillation counting with radiometry technology.Data from the assay component ERF_FR_GPCR_hADRA1A was analyzed at the assay endpoint, ERF_FR_GPCR_hADRA1A, in the positive analysis fitting direction relative to DMSO as the negative control and baseline of activity. Using a type of binding reporter, loss-of-signal activity can be used to understand changes in binding as they relate to gene ADRA1A. To generalize the intended target to other relatable targets, this assay endpoint is annotated to the gpcr intended target family, where the subfamily is adrenoceptor.
Human cells are incubated for 60 minutes in room temprature, using [3H]prazosin ligand at 0.1 Kd (nM) with WB-4101 control inhibitor.Test Sample Requirements: Minimum for 1) Screen: 60 ul of 10 mM stock -OR- 1 mg (pre-weighed) for […] uM final testing. 2) Dose Response: 90 ul of 10 mM stock -OR- 1 mg (pre-weighed) for a top concentration at 10 uM.
`O=C(/C=C/c1ccc(O)cc1)CC(=O)/C=C/c1ccc(O)cc1`: the AC50 is 205 nM (active). Regarding `COc1cc(/C=C/C(=O)CC(=O)/C=C/c2ccc(O)c(OC)c2)ccc1O`, the AC50 was 258 nM (active).
